PubChem BioAssay AID2685 (National Center for Advancing Translational Sciences (NCATS), 2010)
In all, about 320,000 compounds went through this assay and about 2,100 (0.66%) were called active. Roughly 53% stayed inconclusive and do not appear here. Calls come from the whole dose curve; as a rule, active = well fitted inhibition curve with a large enough effect in the signal ratio, with a control signal flat (not every such curve was filed as active); inconclusive = small, poorly fitted or top-dose-only effect, or effect the other way, or a change in a side signal; inactive = flat fitted curve, though single readings scatter; the % refers to the signal ratio. Many of the other results were omitted from the sample, so actives are more common in it than they were.

Experiment: qHTS Assay for Lipid Storage Modulators in Drosophila S3 Cells;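 for cell number change: cells counted by Cell Tracker Red CMTPX staining in the red channel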
Conditions: BODIPY lipid droplet fluorescence, 18-24 h, cells fed with added oleic acid; cell number change: measured here: cell count max response; series mostly up to 46.1 µM
Summary of the method: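 Drosophila S3 cells got compounds at several concentrations plus oleic acid (400 uM solution). Laser-scanning cytometry with 488 nm excitation read lipid droplets at 500-530 nm and cells at 575-640 nm. Percent activity was relative to 20 uM Triacsin C.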
Potency is the fitted concentration of half-maximal effect.

With CCn1c(=S)[nH]c2cc(C(=O)OC)ccc2c1=O as the molecule, how does the Potency read?
Its Potency is “inactive”.

And the cell number change?
Its cell number change is 11.1%.

With COC(=O)c1ccc(CSc2nnc(N)s2)cc1 as the molecule, how does the Potency read?
The Potency was “inactive”.

What about the cell number change of the same molecule?
Its cell number change is 1.22%.

For CCN1C(=O)[C@@H]2C(C(=O)c3cnccn3)=NN[C@@H]2C1=O, which Potency is on record?
Its Potency is “inactive”.

What about the cell number change of the same molecule?
Its cell number change is 10.4%.

For Cc1nnc(SCC(=O)N(C)c2c(N)n(Cc3ccccc3)c(=O)[nH]c2=O)n1Cc1ccccc1, which Potency is on record?
The Potency was “inactive”.

And the cell number change?
Its cell number change is 4.04%.

For CC(=O)Nc1ccc(S(=O)(=O)Nc2cccc(-c3ccc4nncn4n3)c2)cc1, which Potency is on record?
Its Potency is 0.731 µM (active).

What about the cell number change of the same molecule?
The cell number change was -19.1%.

With O=C(CN(C(=O)c1csnn1)c1cccc(Cl)c1)NCCc1ccccc1 as the molecule, how does the Potency read?
Its Potency is “inactive”.

What about the cell number change of the same molecule?
Its cell number change is 12.4%.

For CCOc1c(N2CC(C)OC(C)C2)c(=O)c1=O (configuration not stated), which Potency is on record?
Its Potency is “inactive”.

What about the cell number change of the same molecule?
Its cell number change is -16.5%.

With O=c1cc(N2CCc3ccccc3C2)[nH]c(=O)n1-c1ccc(Br)cc1 as the molecule, how does the Potency read?
The Potency was “inactive”.

With COc1ccc(N(CC(=O)N/N=C/c2cccnc2)S(=O)(=O)c2ccc(C)cc2)cc1OC as the molecule, how does the Potency read?
The Potency was “inactive”.

What about the cell number change of the same molecule?
The cell number change was -15.9%.

With O=C(NCCCN1CCCCC1)c1ccc(CS(=O)c2ccc(F)cc2)o1 (configuration not stated) as the molecule, how does the Potency read?
The Potency was “inactive”.

What does the source list for Cc1nnc(SCc2ccc(F)cc2Cl)s1?
Potency: inactive; cell number change: -1.12%

For CC(C)(C)c1ccc(C(=O)NC(=S)N2CCOCC2)cc1, which cell number change is on record?
Its cell number change is 8.33%.

What about the outcome of the same molecule?
Its outcome is “inactive [at 0.369 µM]”.

With C/C(=N/NC(=O)c1ccncc1)c1ccccc1 as the molecule, how does the Potency read?
Its Potency is “inactive”.

And the cell number change?
Its cell number change is -7.04%.

Which results are given for COc1ccccc1N1CCN(C(=O)c2c(C)cc(=O)oc2C)CC1?
Potency: inactive; cell number change: -3.57%

Which Potency does the source give for O=C(CSc1nnc(COc2ccccc2)o1)N1CCN(c2ccccc2)CC1 here?
The Potency was “inactive”.

And the cell number change?
Its cell number change is 3.22%.

With CCS(=O)(=O)N1Cc2ccccc2CC1C(=O)Nc1ccc(NC(C)=O)cc1 (configuration not stated) as the molecule, how does the Potency read?
Its Potency is “inactive”.

With O=C(c1ccc(F)cc1)C1CCN(Cc2ccc(F)cc2)CC1 as the molecule, how does the Potency read?
Its Potency is “inactive”.

What about the cell number change of the same molecule?
Its cell number change is 16.1%.

With COCC(C)n1c(C)cc(C(=O)COC(=O)CN=C2NS(=O)(=O)c3ccccc32)c1C (configuration not stated) as the molecule, how does the Potency read?
Its Potency is “inactive”.

What about the cell number change of the same molecule?
Its cell number change is 10.7%.

Which results are given for COc1ccc(-c2nn(CCC#N)cc2C=C(C#N)C#N)cc1?
Potency: inactive; cell number change: 16.7%

Which results are given for CCc1ccc(C(=O)c2oc3nc(C)cc(C)c3c2N)cc1?
Potency: 25.9 µM (active); cell number change: -19.5%

With CC1CCC(NCCNC(=O)c2ccco2)CC1 (configuration not stated) as the molecule, how does the Potency read?
Its Potency is 0.82 µM (active).

What about the cell number change of the same molecule?
The cell number change was 15.3%.

For O=[N+]([O-])c1ccc(NC(=S)N2CCOCC2)cc1, which Potency is on record?
Its Potency is “inactive”.

What about the cell number change of the same molecule?
Its cell number change is -10.6%.

For O=C(Nc1c(Cl)ccc2nsnc12)c1ccc([N+](=O)[O-])o1, which Potency is on record?
The Potency was “inactive”.

What about the cell number change of the same molecule?
The cell number change was 11.1%.

What does the source list for CCC(C(=O)Nc1cccnc1)n1c(=O)[nH]c2ccccc2c1=O (configuration not stated)?
Potency: 18.4 µM (active); cell number change: -16%

Which Potency does the source give for Cc1[nH]n(-c2ccc(Cl)cc2)c(=O)c1N=Nc1cccnc1 here?
The Potency was “inactive”.

What about the cell number change of the same molecule?
The cell number change was 8.32%.
